From ChEMBL document CHEMBL3988442, “University of Dundee, Small-Polar-MMV Screening Library” (2021)
Hit rate of the full screen: of about 38,000 compounds, about 1,200 (3.2%) showed an effect of 50% or more. The median lay at about -58%. The full list was thinned out, with strong results kept by preference.

System: Plasmodium falciparum
Assay: Calibr Malaria Delayed Death Assay SOP
Assay type: functional, organism-based
Design: scale not given: in the data most compounds retested in dose-response had high values
Conditions: concentration 4.99e-06 (unit not given; other assays of the set use mol/L)

Row | Compound | Percent Effect
1 | CN1CC(c2ccccc2)CC2(CCN(Cc3ncc[nH]3)CC2)C1 (stereo not given) | 82.67%
2 | O=C(O)C(F)(F)F.O=S(=O)(C1CC1)N1CCO[C@H]2[C@@H](Oc3cccnc3)CC[C@@H]21 | -17.81%
3 | Cc1nc(CO[C@@H]2CC[C@H]3[C@H]2OCCN3Cc2cccnc2)cs1.O=C(O)C(F)(F)F.O=C(O)C(F)(F)F.O=C(O)C(F)(F)F | -25.46%
4 | O=C(O)C(F)(F)F.O=C(O)C(F)(F)F.O=C(c1ccco1)N1C[C@H]2CCCN(Cc3ccncc3)[C@H]2C1 | -22.95%
5 | CCc1cc(=O)[nH]c(-c2ccc(NC(CO)CC(C)C)nc2)n1 (stereo not given) | -171.9%
6 | Cc1ccsc1C(=O)N1CCC2(CC1)C(=O)N(C)CCN2CC1CC1.O=C(O)C(F)(F)F | -41.45%
7 | COc1ccc(-c2ccc(C3CNCCO3)nc2)cc1.Cl (stereo not given) | 63.33%
8 | CN1CCN(c2ccc(Cl)cc2NC(=O)c2ccco2)CC1 | 41.12%
9 | Cc1cc2nc(-c3cn(C4CCNCC4)nn3)[nH]c2cc1C | 87.17%
10 | CC(NCc1ccncc1)c1cc2c(cc1Br)OCCO2 (stereo not given) | 7.247%
11 | Cc1noc(Cl)c1CCC(=O)N1CCc2sccc2C1 | 53%
12 | CN(C)c1ccnc(N2CCC(NCCOc3ccccc3)CC2)n1 | 59.77%
13 | c1ccc(OCCNC2CCN(c3ncccn3)CC2)cc1 | -18.18%
14 | CS(=O)(=O)NCC1CCCN(Cc2ccc(F)c3cccnc23)C1 (stereo not given) | 9.25%
15 | O=C(c1ccc(=O)[nH]c1)N1CCCC1c1nc2cc(F)ccc2[nH]1 (stereo not given) | -157.5%
16 | CN1CCN([C@H]2COC[C@@H]3CN(Cc4cccnc4)C[C@@H]32)CC1 | -16.78%
17 | Cc1nc(C)n(CC2CCCCN2c2ncnc3ccsc23)n1 (stereo not given) | -49.26%
18 | COc1ccc(N2CCCC3(C2)CN(c2nncs2)CCO3)cc1 (stereo not given) | 87.98%
19 | CSCCC(NC(=O)c1nc(SC)ncc1Cl)C(=O)O (stereo not given) | -13.47%
20 | CCNC(=O)[C@@H]1C[C@H](N)CN1c1cc(C(F)(F)F)nc(N(C)C)n1 | 19.6%
21 | c1cnnc(N2CCCC2CNc2ncnc3c2CCC3)c1 (stereo not given) | -141.7%
22 | O=C(Cn1ccc2ccccc21)NC[C@@H]1CCCN2CCCC[C@H]12 | -17.29%
23 | O=C(C(CNCc1cccs1)c1ccccc1)N1CCOCC1 (stereo not given) | 4.238%
24 | COc1ccc(-c2cc(C(=O)Nc3nc[nH]n3)[nH]n2)cc1 | -113.2%

Row | Compound | Percent Effect
25 | Cc1cc2ccccc2n1CCC(=O)NCCN(C)S(C)(=O)=O | -87.62%
26 | Clc1ccc(OCCNC2(c3ccc(Br)cc3)CCOCC2)cc1 | 8.374%
27 | Cc1noc2ncc(S(=O)(=O)N3CCCC(C)(C)CC3)cc12 | -55%
28 | N#Cc1ccc(OCC(O)CN2CCc3cncnc3C2)cc1 (stereo not given) | -94.24%
29 | Cc1nc(N2CCCC(N3CCCC3)C2)c2cnn(C)c2n1 (stereo not given) | -29.13%
30 | CO[C@@H]1CCN(c2ncccn2)[C@H]1Cc1ccccc1 | -224.1%
31 | CCN(C)S(=O)(=O)NCC1(c2cccc(Br)c2)CC1 | -108.3%
32 | COc1ccc(CNc2nc(C3CC3)nc3c(C)nn(C)c23)cc1 | 25.99%
33 | CCCn1ccnc1CN1CCC(O)(CN2CCCCC2)C1 (stereo not given) | 17.5%
34 | COc1ccc(C(=O)N(CCO)Cc2ccccc2)c(OC)n1 | -39.82%
35 | CC(O)CN1CCC(CNCc2cccc(Cl)c2)CC1 (stereo not given) | 87.41%
36 | COCC(O)CNc1ccc(C#N)cc1C(F)(F)F (stereo not given) | -11.9%
37 | CC(C)C(=O)N1CCN(CC(O)c2cc(Cl)ccc2Cl)CC1 (stereo not given) | -47.78%
38 | CCn1cc(CN2CCN(Cc3cccc(OC)c3)C(=O)C2)cc1C#N | 47.6%
39 | COc1ccc(Cl)cc1CN(C)C(=O)CN1C(=O)OC[C@@H]1C(C)C | -43.68%
40 | CCc1c(C)sc2c1c(N)nc(=O)n2CCN(C)C | 14.15%
41 | Cn1cc(I)c(C(=O)NC2CCCCC2)n1 | -69.52%
42 | CC1CCCN(c2ncc(C(=O)NCc3ccc(F)c(Cl)c3)c(N)n2)C1 (stereo not given) | -82.32%
43 | Cc1occc1C(=O)N1C[C@@H]2OCCN(CCN3CCCC3)[C@@H]2C1.O=C(O)C(F)(F)F.O=C(O)C(F)(F)F | -96.04%
44 | CC1CCc2[nH]c(=O)c(C(=O)N3CCc4ccccc4C3)cc2C1 (stereo not given) | -106.2%
45 | Cc1ncc2c(n1)CN(CC(=O)Nc1cc(C)on1)CC2 | -14.27%
46 | CCCN1CCc2nc(N3CCOCC3)nc(NC(C)C)c2C1 | -40.15%
47 | N[C@@H]1CC[C@@H](Nc2nccc(CCC(F)(F)F)n2)C1 | -7.999%
48 | COc1ccc(C2(C(=O)NC3CCc4nccn4C3)CCCC2)cc1 (stereo not given) | 46.07%

Row | Compound | Percent Effect
49 | CN1CCCCc2c1nc1c(c2N)CCC1.O=C(O)c1cc([N+](=O)[O-])ccc1Cl | 64.96%
50 | COc1cc(C2CC(=O)Nc3c2nc2n3CCCC2)ccc1O (stereo not given) | -30.17%
51 | N#Cc1ccc(C2CC(=O)Nc3c2cnn3C2CCCC2)cc1 (stereo not given) | 52.33%
52 | CCc1cc(NCCCOC2CCCC2)ncn1 | -19.37%
53 | Cc1nc2oc(C(=O)N3CCOCC3)c(N)c2c2c1CCCC2 | -269.1%
54 | CC(C)Oc1ncccc1CNC(=O)C1CCCN(C(=O)C2CC2)C1 (stereo not given) | -154.7%
55 | Cn1cc(C2CCCN2C(=O)CCCOc2ccc(F)cc2)cn1 (stereo not given) | -105.8%
56 | O=C1CCC2(CCN(CC[C@H](O)c3ccccc3)CC2)CN1CCO | -15.36%
57 | N#Cc1ccc(CNC2CCN(CCc3ccncc3)CC2)cc1 | 54.87%
58 | CCN(CC)Cc1ccc(C(=O)NC2CCc3cc(Cl)ccc32)o1 (stereo not given) | 54.73%
59 | Nc1cccnc1N1CCC(O)CC1 | -81.29%
60 | O=C(Cn1cc(-c2ccccc2)ncc1=O)NC1CCCCC1 | -177.8%
61 | O=C(c1ccc(-n2cnnc2)cc1)N1CCC(Nc2cccnn2)CC1 | -15.7%
62 | Cc1cc(CNC(=O)c2ccno2)c(C)o1 | -93.35%
63 | CCc1nc(C2CCCN2Cc2cnc(C)cn2)no1 (stereo not given) | -15.63%
64 | CCN(C)C(=O)Nc1cc(F)c(OC)cc1F | -13.37%
65 | Cc1ccc(C(=O)N2CCC3(CCC(=O)N(C(C)C)C3)CC2)c(O)c1 | -20.48%
66 | CC(C(=O)Nc1sccc1C(N)=O)N(C)CCOc1ccccc1 (stereo not given) | 2.405%
67 | CCC(=O)Nc1cccc(OCC(=O)N(C)CCCC2CCCO2)c1 (stereo not given) | -128%
68 | COc1cccc(OC2CN(C(=O)c3c(C)noc3C)C2)c1 | -22.85%
69 | COCCN(C(=O)c1c[nH]c2ncccc12)C1CCCC1 | -27.67%
70 | CCCc1nnc([C@H]2CCN(Cc3ncc[nH]3)C2)o1 | -53.09%
71 | CN1CCC(CNC(=O)c2cccc(CN3CCCCCC3)c2)C1 (stereo not given) | -131.1%
72 | CN(Cc1nnc(C2CC2)n1C)C1CCN(CCc2ccccc2)C1 (stereo not given) | -85.28%

Row | Compound | Percent Effect
73 | COc1cccc(OCCNS(=O)(=O)Cc2ccccc2)c1 | -90.07%
74 | CO[C@H]1CC[C@H]2[C@H]1OCCN2Cc1ccc(F)cc1.O=C(O)C(F)(F)F | -88.16%
75 | Fc1ccc(CN2CCC3(CC2)CN(c2ccccn2)CCO3)cc1.O=C(O)C(F)(F)F.O=C(O)C(F)(F)F | 46.67%
76 | CN(CCc1ccncc1)Cc1nccn1Cc1ccccc1 | 39.55%
77 | CC(C)CC(NCc1cccs1)c1ccccn1 (stereo not given) | -24.93%
78 | CCn1nnc2c1C(COC)CN(C(=O)Cc1ccccn1)C2 (stereo not given) | -16.62%
79 | N#Cc1ccc(NCC(O)c2ccco2)c(C(F)(F)F)c1 (stereo not given) | -33.98%
80 | CCn1cnnc1CNC(=O)c1cc(F)ccc1OC | -155.2%
81 | c1cnn(CC2CN(Cc3nnc(C4CC4)o3)CCO2)c1 (stereo not given) | -40.41%
82 | CC[C@@H]1N(Cc2nccs2)CCC[C@]12CCC(=O)N2CCOC.O=C(O)C(F)(F)F | -51.09%
83 | Cc1nn(C)c(Cl)c1CN1CCN(c2nccs2)C(C)C1 (stereo not given) | -15.39%
84 | OCC1CCCCN1CCn1ccnc1-c1nc2ccccc2[nH]1 (stereo not given) | 10.13%
85 | NC(=O)CN(CC(=O)NCc1cccc(Cl)c1)C1CCCC1 | -61.22%
86 | Cc1noc(C)c1CN1CCCCC1CCc1ccc(O)cc1 (stereo not given) | 50.08%
87 | COc1cccc(CN(C)C(=O)CN2CC(n3nc(C)cc3C)C2)c1 | 62.45%
88 | Cc1sc2nc(CCN)nc(N3CCS(=O)(=O)CC3)c2c1C | -119.4%
89 | Cc1nc(C)c(C(=O)Nc2cnn(CC(=O)NC3CCCC3)c2)s1 | -124.2%
90 | CCn1nc(C)c2ccn(CC(=O)NCC3CCCO3)c(=O)c21 (stereo not given) | -59.75%
91 | Cc1nc(NC(=O)c2nn(-c3ccc(F)cc3C)cc2O)n[nH]1 | -112%
92 | Cc1cc(C(C)NCCN2CCC(N(C)C)CC2)c(C)s1 (stereo not given) | 81.06%
93 | Cc1cccc(-n2c(C)cc(=O)[nH]c2=O)c1C | -21.52%
94 | CCN(C(=O)C1=NN(c2ccccc2)C(=O)CN1)c1ccccc1 | -71.25%
95 | Cc1cccc(N2CCCC3(C2)CN(c2nncs2)CCO3)c1 (stereo not given) | -92.55%
